This note sets out measurements from ChEMBL document CHEMBL1961873, “Compounds: GSK PKIS; Assays: Nanosyn kinase panel” (2012).

For orientation: inhibition means the relative decrease from the control value, in per cent.

Test [1] addresses Casein kinase I isoform gamma-2 (Homo sapiens) (UniProt P78368). Particulars: at 1 µM.
Test [2] deals with Casein kinase I isoform gamma-3 (Homo sapiens) (UniProt Q9Y6M4). The note with it: at 0.1 µM.
For test [3] the target is unchanged. The note with it: at 1 µM.
In test [4] the target is Cyclin-dependent kinase 1 (Homo sapiens) (UniProt P06493). The note with it: at 0.1 µM.
Chain of Cyclin-dependent kinase 1 (Homo sapiens) (P06493 whole entry, looked up): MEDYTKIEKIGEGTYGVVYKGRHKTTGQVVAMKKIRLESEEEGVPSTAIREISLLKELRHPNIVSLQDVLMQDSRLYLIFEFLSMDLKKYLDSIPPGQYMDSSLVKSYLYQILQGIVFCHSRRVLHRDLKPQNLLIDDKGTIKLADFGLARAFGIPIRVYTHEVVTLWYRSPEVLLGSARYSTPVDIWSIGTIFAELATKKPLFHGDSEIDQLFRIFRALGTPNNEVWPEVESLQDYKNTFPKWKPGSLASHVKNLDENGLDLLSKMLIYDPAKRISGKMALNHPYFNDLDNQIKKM
Test [5] shares this target. Particulars: at 1 µM.
Test [6] concerns the target Cyclin-dependent kinase 2 (Homo sapiens) (UniProt P24941). Particulars: at 0.1 µM.
The target is the same in test [7]. Particulars: at 1 µM.
The target is the same in test [8]. Particulars: at 0.1 µM. The source holds these as a separate data set.
Test [9] has the same target. The note with it: at 1 µM. This is another data set of the same source.
Test [10] deals with T1, CDK3/Cyclin E (Homo sapiens) (UniProt P24864+Q00526). The note with it: at 0.1 µM.
T1 sequence (P24864 whole entry, looked up): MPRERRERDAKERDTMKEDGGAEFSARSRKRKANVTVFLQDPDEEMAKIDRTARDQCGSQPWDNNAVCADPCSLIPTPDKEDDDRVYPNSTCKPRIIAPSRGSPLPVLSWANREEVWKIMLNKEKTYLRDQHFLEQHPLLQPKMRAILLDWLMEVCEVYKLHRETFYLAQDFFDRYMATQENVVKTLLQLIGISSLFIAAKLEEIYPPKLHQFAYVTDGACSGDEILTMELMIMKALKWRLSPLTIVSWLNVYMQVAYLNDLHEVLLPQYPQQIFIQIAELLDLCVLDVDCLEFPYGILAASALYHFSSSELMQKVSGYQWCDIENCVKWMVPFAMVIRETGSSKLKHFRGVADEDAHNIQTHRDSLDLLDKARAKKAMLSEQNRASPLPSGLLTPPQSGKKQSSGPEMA
T1 sequence (Q00526 whole entry, looked up): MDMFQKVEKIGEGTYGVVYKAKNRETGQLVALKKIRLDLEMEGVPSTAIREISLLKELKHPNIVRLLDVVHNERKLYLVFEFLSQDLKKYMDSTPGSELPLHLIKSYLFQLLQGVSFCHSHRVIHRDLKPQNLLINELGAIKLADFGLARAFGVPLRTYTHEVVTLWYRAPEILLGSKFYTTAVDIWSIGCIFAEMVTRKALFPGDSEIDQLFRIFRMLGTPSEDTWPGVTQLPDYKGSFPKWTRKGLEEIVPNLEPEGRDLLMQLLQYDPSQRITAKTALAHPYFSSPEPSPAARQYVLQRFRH
Test [11] addresses T1, CDK3/Cyclin E (Homo sapiens). Particulars: at 1 µM.
The target in test [12] is Cyclin-dependent kinase 4 (Homo sapiens) (UniProt P11802). Particulars: at 0.1 µM.
Chain of Cyclin-dependent kinase 4 (Homo sapiens) (P11802 whole entry): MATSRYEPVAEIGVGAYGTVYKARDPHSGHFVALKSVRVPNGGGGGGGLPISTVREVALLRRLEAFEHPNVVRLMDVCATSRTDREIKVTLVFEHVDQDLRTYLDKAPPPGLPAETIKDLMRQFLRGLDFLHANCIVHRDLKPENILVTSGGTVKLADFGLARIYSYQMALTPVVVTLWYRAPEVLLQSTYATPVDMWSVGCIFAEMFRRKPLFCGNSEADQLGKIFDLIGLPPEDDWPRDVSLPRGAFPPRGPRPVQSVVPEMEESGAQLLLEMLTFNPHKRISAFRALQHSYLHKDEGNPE
For test [13] the target is unchanged. Particulars: at 1 µM.
Test [14] concerns the target Cyclin-dependent kinase 5 (Homo sapiens) (UniProt Q00535). Particulars: at 0.1 µM.
The target is the same in test [15]. Particulars: at 1 µM.
For test [16], the target named is Cyclin-dependent kinase 6 (Homo sapiens) (UniProt Q00534). The note with it: at 0.1 µM.
Chain of Cyclin-dependent kinase 6 (Homo sapiens) (Q00534 whole entry): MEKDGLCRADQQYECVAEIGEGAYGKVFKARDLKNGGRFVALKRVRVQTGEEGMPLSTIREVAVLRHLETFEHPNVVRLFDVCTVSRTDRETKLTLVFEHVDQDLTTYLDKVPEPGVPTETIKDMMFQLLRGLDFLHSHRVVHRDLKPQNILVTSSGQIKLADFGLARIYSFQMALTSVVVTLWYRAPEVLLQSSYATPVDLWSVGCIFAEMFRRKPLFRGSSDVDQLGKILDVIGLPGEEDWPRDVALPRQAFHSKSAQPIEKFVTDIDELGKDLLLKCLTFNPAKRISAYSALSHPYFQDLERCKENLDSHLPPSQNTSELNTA
The target is the same in test [17]. The note with it: at 1 µM.
The target of test [18] is Dual specificity protein kinase CLK2 (Homo sapiens) (UniProt P49760). The note with it: at 0.1 µM.
Chain of Dual specificity protein kinase CLK2 (Homo sapiens) (P49760 whole entry, looked up): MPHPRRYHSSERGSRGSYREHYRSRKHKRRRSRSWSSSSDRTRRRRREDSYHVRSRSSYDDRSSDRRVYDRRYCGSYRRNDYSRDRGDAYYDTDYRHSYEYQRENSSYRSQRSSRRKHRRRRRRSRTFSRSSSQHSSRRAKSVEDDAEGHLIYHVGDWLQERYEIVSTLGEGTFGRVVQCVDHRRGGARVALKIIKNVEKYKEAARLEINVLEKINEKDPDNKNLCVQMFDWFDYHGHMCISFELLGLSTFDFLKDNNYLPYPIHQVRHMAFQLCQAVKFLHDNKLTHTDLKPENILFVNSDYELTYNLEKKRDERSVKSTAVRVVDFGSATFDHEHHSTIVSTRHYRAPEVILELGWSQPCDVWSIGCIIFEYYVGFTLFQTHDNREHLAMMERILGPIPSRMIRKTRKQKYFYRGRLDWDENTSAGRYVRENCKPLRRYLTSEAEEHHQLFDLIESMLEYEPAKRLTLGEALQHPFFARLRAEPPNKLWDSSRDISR
The target is the same in test [19]. Particulars: at 1 µM.
Test [20] has as its target Dual specificity protein kinase CLK3 (Homo sapiens) (UniProt P49761). Particulars: at 0.1 µM.

Molecules are shown by their SMILES.

Chain of Dual specificity protein kinase CLK3 (Homo sapiens) (P49761 whole entry, looked up): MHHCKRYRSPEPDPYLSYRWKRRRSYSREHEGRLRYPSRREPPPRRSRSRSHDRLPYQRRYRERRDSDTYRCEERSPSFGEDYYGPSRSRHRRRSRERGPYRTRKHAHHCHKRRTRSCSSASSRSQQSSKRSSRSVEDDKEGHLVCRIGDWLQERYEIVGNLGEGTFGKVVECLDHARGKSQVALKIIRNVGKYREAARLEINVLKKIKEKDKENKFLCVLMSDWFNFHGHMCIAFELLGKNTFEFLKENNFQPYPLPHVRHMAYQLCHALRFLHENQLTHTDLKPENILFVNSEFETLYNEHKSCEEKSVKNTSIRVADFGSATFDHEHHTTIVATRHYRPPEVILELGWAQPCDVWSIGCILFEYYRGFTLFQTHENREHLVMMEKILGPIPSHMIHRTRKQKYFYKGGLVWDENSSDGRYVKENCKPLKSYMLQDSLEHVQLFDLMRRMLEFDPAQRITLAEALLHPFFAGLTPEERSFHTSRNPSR
Chain of Casein kinase I isoform gamma-2 (Homo sapiens) (P78368 whole entry, looked up, canonical isoform): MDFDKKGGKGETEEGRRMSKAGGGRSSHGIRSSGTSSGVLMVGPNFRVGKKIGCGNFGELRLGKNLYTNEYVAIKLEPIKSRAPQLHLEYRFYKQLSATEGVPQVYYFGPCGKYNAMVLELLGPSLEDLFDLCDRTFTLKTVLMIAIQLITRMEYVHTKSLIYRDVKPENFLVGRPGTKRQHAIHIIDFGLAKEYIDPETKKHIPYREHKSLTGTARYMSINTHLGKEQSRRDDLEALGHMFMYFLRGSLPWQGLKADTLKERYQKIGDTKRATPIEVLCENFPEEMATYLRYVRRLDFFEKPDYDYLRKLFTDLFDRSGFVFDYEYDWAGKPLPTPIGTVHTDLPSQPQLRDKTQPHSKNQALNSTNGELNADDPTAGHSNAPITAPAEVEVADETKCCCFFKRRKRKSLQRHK
Chain of Casein kinase I isoform gamma-3 (Homo sapiens) (Q9Y6M4 whole entry, looked up, canonical isoform): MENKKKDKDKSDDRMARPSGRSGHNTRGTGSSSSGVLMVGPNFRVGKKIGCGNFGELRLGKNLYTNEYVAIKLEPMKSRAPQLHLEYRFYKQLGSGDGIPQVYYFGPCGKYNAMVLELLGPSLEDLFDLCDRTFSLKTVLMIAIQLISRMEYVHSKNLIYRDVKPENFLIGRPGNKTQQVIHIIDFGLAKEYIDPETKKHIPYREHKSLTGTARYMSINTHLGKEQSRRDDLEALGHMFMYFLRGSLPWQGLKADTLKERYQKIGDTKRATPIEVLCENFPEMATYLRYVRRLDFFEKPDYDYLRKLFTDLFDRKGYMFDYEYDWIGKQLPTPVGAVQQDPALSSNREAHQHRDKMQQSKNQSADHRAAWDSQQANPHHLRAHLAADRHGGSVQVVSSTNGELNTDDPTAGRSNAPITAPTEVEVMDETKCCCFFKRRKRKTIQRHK
Chain of Cyclin-dependent kinase 5 (Homo sapiens) (Q00535 whole entry, looked up): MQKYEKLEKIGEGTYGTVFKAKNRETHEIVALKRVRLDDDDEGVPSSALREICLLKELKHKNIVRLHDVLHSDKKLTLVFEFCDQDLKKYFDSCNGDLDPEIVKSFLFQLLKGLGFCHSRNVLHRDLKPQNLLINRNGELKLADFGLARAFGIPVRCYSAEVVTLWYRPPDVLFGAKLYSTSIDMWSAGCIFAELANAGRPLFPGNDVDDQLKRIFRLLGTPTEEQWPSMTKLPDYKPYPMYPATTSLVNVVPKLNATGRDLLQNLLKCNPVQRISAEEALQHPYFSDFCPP

Consider `CCOc1nccc2c1nc(-c1nonc1N)n2CC`, for which the inhibition in test [1] turned out to be 1.13%; in test [2], 1.1%; in [3], 0.56%; in test [4], 0.5%; in test [5], 2.69%; in [6] it was 0.81%. The inhibition in test [7] is 2.63%; in test [8], 2.66%; in test [9], 5.12%; in [10] it was 2.48%; in test [11], -0.38%; in [12], 0.99%. Further, the inhibition in test [13] is 1.83%; in test [14], 0.91%; in [15], 1.13%; in test [16] it was -2.27%; in test [17], 1.84%; in [18] it was 1.77%. The inhibition stood at 1.91% in test [19] and 1.37% in test [20].
`O=C1Nc2ccccc2/C1=C/Nc1ccc2[nH]c(=O)[nH]c2c1`: the inhibition in test [1] came to 7.61%; in test [2], 3.84%; in test [3], 7.65%; in test [4], 1.63%; in test [5], 8.12%; in test [6] it was 2.91%. In addition, the inhibition in test [7] came to 7.88%; in test [8] it was 3.74%; in test [9], 12.8%; in test [10], 5.68%; in test [11], 8.57%; in test [12], 3.34%. For the same molecule, the inhibition turned out to be 11.3% in test [13]; 3.13% in test [14]; 24.1% in [15]; 18.1% in [16]; 59% in test [17]; 6.03% in test [18]. The inhibition in [19] was found to be 30.4%; in test [20], 1.23%.
Consider `COc1cc2ncnc(Nc3ccc4c(cnn4Cc4ccccc4)c3)c2cc1OC`, for which the inhibition turned out to be 2.98% in test [1]; 0.8% in [2]; 1.75% in test [3]; 2.61% in test [4]; 6.2% in test [5]; 4.41% in [6]. The inhibition in [7] is 2.68%; in test [8] it was 6.35%; in test [9], 7.13%; in [10], -0.7%; in [11], -1.25%; in [12] it was 1.5%. Besides, the inhibition in test [13] is 5.06%; in test [14], 4.4%; in test [15], 6.81%; in [16], -3.86%; in test [17], -2.1%; in [18] it was -0.74%. Also, the inhibition in test [19] stood at 0.84%; in test [20], 1.15%.
For `COc1cccc(-n2ncc3c(N/N=C/c4ccc(S(C)(=O)=O)cc4)ncnc32)c1`, the inhibition in test [1] is -0.73%; in [2], -4.22%; in test [3] it was -2.43%; in test [4] it was 26.2%; in [5] it was 64%; in [6], 32.1%. The inhibition was found to be 68% in test [7]; 7.18% in test [8]; 41.6% in test [9]; 4.38% in [10]; 20.8% in [11]; 0.01% in test [12]. In addition, the inhibition in test [13] turned out to be 20.4%; in [14] it was 21%; in [15], 59.2%; in [16] it was 0.78%; in test [17] it was 25.6%; in test [18], 8.7%. For the same molecule, the inhibition in test [19] was 18.4%; in test [20], -0.53%.
For `NS(=O)(=O)c1cccc(Nc2cc(-c3ccc(F)cc3)n[nH]2)c1`, the inhibition in [1] came to 4.87%; in [2], 1.83%; in test [3], 4.57%; in test [4], 0.79%; in test [5] it was 9.28%; in test [6] it was 2.32%. Further, the inhibition in test [7] came out at 11.1%; in test [8], 7.11%; in [9], 28.4%; in test [10], 10.6%; in test [11], 36.7%; in test [12], 1.88%. Moreover, the inhibition in test [13] was 10%; in test [14], 5.52%; in test [15], 31.4%; in test [16], 10.5%; in test [17], 52.5%; in test [18] it was 1.65%. Also, the inhibition is 1% in test [19] and 1.43% in [20].
On to `Cc1ccc2c(c1)/C(=N/Nc1ccc(S(N)(=O)=O)cc1)C(=O)N2`, for which the inhibition in [1] is 0.86%; in [2], 1.81%; in [3], -0.55%; in test [4], 3.51%; in [5] it was 23.4%; in test [6], 27%. The inhibition in test [7] is 69.6%; in test [8], 35%; in [9], 74.2%; in test [10], 14.9%; in test [11], 57.3%; in test [12], 1.36%. Further, the inhibition in test [13] was 16.9%; in test [14], 9.16%; in [15], 45.2%; in test [16], -2.12%; in [17] it was 36.9%; in [18], 1.98%. Besides, the inhibition in test [19] is 3.06%; in test [20], -1.33%.
For the molecule `CN(c1ccc(NC(=O)Nc2ccc(OC(F)(F)F)cc2)cc1)c1ccnc(Nc2cccc(S(N)(=O)=O)c2)n1`, the inhibition was 2.66% in test [1]; 1.74% in [2]; 2.37% in [3]; -0.1% in [4]; 5.09% in test [5]; 0.55% in test [6]. Also, the inhibition in [7] is 14.4%; in test [8], 1.2%; in test [9] it was 7.47%; in [10], -0.62%; in test [11], 3.98%; in test [12], 0.85%. The inhibition in [13] worked out at 6.76%; in test [14], 0.45%; in [15] it was 5.8%; in [16], 2.09%; in test [17], 27.4%; in [18], 1.61%. Moreover, the inhibition in test [19] was -2.84%; in test [20], 0.59%.
In the case of `[O-][S+]1CCN(Cc2ccc(-c3ccc4ncnc(Nc5ccc(OCc6ccccc6)c(Cl)c5)c4c3)o2)CC1`, the inhibition in test [1] is 1.66%; in test [2], 0.73%; in test [3], 4.22%; in test [4], 1.22%; in [5], 1.4%; in test [6] it was 2.81%. In addition, the inhibition in test [7] was 2.09%; in test [8], 0.43%; in [9] it was 1.73%; in test [10], -1.53%; in [11], -1.44%; in test [12], 0.13%. Besides, the inhibition in [13] was 3.22%; in [14], 0.19%; in test [15], 0.51%; in test [16], -0.89%; in test [17], 0.14%; in test [18], -0.72%. The inhibition is 0.49% in test [19] and 0.43% in test [20].
As to `Nc1nccc(-c2c(-c3ccc(F)cc3)ncn2CCCN2CCOCC2)n1`, the inhibition was 4.12% in test [1]; 3.31% in [2]; 6.54% in test [3]; 0.36% in [4]; 2.84% in test [5]; 1.82% in [6]. Besides, the inhibition in [7] is -4.06%; in [8], 2.73%; in test [9], 2.71%; in test [10], 4.59%; in test [11], -2.47%; in test [12], 3.06%. The inhibition in test [13] is 2.9%; in test [14], 0.16%; in test [15], 0.47%; in test [16], -2.14%; in test [17], 0.98%; in [18], 0.47%. Besides, the figures for the inhibition in test [19] and in test [20] were 0.74% and 1.31%, respectively.
Take `Cc1ccc(NC(=O)CC2CC2)cc1-c1ccc(C(=O)NCC2CC2)cc1`: the inhibition in test [1] is 2.91%; in [2], 0.5%; in [3] it was 2.08%; in test [4], -0.23%; in test [5], 0.76%; in test [6], -1.15%. The inhibition in test [7] is -1.13%; in test [8] it was 1.18%; in test [9], 2.92%; in test [10] it was 1.73%; in test [11], -2.46%; in test [12], 1.69%. Further, the inhibition in [13] was found to be 2.18%; in test [14], 0.04%; in test [15] it was 0.76%; in test [16], 1.72%; in [17], 1.87%; in test [18], 0.47%. Also, the inhibition in test [19] turned out to be 0.08%; in [20], 1.44%.
Consider `Nc1nccc(C#Cc2cncnc2Nc2ccc(OCc3cccc(F)c3)c(Cl)c2)n1`, for which the inhibition in [1] came to 3.89%; in test [2] it was 3.42%; in [3], 3.02%; in test [4], 0.61%; in [5] it was 2.58%; in [6] it was 1.73%. Further, the inhibition in test [7] came out at 1.37%; in test [8], 3.74%; in [9] it was 5.25%; in test [10], 1.09%; in test [11], 0.78%; in test [12], 3.03%. The inhibition in test [13] is 4.61%; in test [14], 1.09%; in [15] it was 1.9%; in test [16], 3.61%; in [17], 2.5%; in [18] it was 2.79%. The inhibition turned out to be 14.2% in [19] and 1.85% in test [20].
Regarding `CN(C)C(=O)O[C@@H]1CN[C@@H](C#Cc2cc3ncnc(Nc4ccc(OCc5cccc(F)c5)c(Cl)c4)c3s2)C1`, the inhibition is 5.93% in [1]; 0.73% in [2]; 5.49% in [3]; 0.38% in test [4]; 0.19% in test [5]; 0.82% in test [6]. In addition, the inhibition in [7] was 7.43%; in test [8] it was 0.72%; in test [9], 1.06%; in test [10] it was 3.66%; in [11] it was -1.66%; in test [12], 2.09%. The inhibition in test [13] was 1.46%; in test [14], 0.54%; in [15], 1.24%; in [16] it was -6.37%; in test [17] it was 0.91%; in [18] it was 0.95%. In addition, the inhibition in [19] was -0.08%; in [20] it was -0.16%.
On to `OCc1ccc(-c2nc(-c3ccccn3)c(-c3ccc4c(c3)OCO4)[nH]2)cc1`, for which the inhibition was found to be 4.06% in [1]; 3.67% in test [2]; 4.78% in test [3]; 0.21% in test [4]; 1.4% in test [5]; 1.49% in test [6]. For the same molecule, the inhibition was -2.92% in test [7]; 3.56% in [8]; 4.52% in test [9]; 1.69% in test [10]; 1.76% in test [11]; 2.89% in [12]. Moreover, the inhibition in [13] is 3.75%; in [14], 0.69%; in test [15], 1.21%; in test [16], -1%; in test [17], 2.55%; in test [18], 1.74%. The inhibition amounted to 4.27% in [19] and 1.94% in test [20].
Take `NS(=O)(=O)c1cccc(-c2cc3ccncc3cc2OCc2ccccc2)c1`: the inhibition in [1] stood at 4.41%; in [2], 4.33%; in test [3], 2.71%; in test [4], 2.03%; in test [5], 2.22%; in test [6], 1.1%. Further, the inhibition is 3.16% in [7]; 5.88% in test [8]; 6.78% in test [9]; 3.65% in test [10]; 0.51% in test [11]; 3.55% in test [12]. Further, the inhibition in test [13] was 6.33%; in test [14] it was 1.96%; in [15], 3.2%; in test [16] it was -1.23%; in test [17], 10.9%; in [18] it was 1.16%. Further, the figures for the inhibition in test [19] and in [20] were 1.27% and 1.46%, respectively.
